# Sm TGR block – inhibitors of Schistosoma mansoni thioredoxin glutathione reductase. Q962Y6. purified TGR, DTNB reduction, TNB absorbance 405 nm. Potency, µM (doses to about 114 µM), without a hit: at the highest dose activity change, negative = inhibition, usual class: inhibitors. 3% of 360,000 active. AID 485364; also: potency is read from the fitted curve at half-maximal effect; % is scaled to controls: 0 for no effect and ±100 for the full control effect; nearly all actives have a fitted effect of over 60% in size
#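 First, TGR (20 nM dispensed) and NADPH were mixed with compound. Second, a 15 min room-temperature incubation followed. Third, further NADPH and then DTNB were added to start the reaction. Finally, TNB absorbance was monitored kinetically.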
# Pf growth 48h – P. falciparum growth inhibition at 48 hours (one generation) | P. falciparum luciferase growth in erythrocytes, 48 h | Potency, µM (series often up to 28.7 µM), for inactives: top-dose activity change, negative = inhibition, most hits filed as inhibitors | 5.9% of 310,000 active; also: potency is read from the fitted curve at half-maximal effect; % is scaled to controls: 0 for no effect and ±100 for the full control effect
#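 First compound was added to culture medium, then infected red cells at 0.1% parasitemia and 2% hematocrit (final). After incubation at 37 C under 5% CO2, luciferase detection reagent was dispensed and light output recorded.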
# HCV inh – blocks hepatitis C virus. Huh7.5.1 HCVcc-Cre infection, luciferase reporter, 44 h. Potency, µM (series often up to 41.8 µM), inactives show at the highest dose activity change, negative = inhibition, usual class: inhibitors. 3.4% of 340,000 active. AID 651820; also: potency is read from the fitted curve at half-maximal effect; % is scaled to controls: 0 for no effect and ±100 for the full control effect
#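 1,000 cells/well; 4 h culture; + compound; + HCVcc-Cre (~0.5 moi); 44 h; luciferase substrate, RT 15 min; read 15 sec.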
# SARS PLP yeast – SARS-CoV PLP inhibition in yeast. Potency, µM (titrated, usually from 32.9 µM), without a hit: at the highest dose activity, positive = growth rescue, actives largely listed as activators. S. cerevisiae expressing SARS-CoV PLpro, growth rescue. 0.19% of 330,000 active. AID 485353; calls by dose curve; also: potency is read from the fitted curve at half-maximal effect; 0% is about no effect; nearly all actives have a fitted effect of over 55% in size
# Pf growth 96h – inhibits malaria parasite growth, 96 h | P. falciparum luciferase reporter growth, 96 h | Potency, µM (top dose mostly 28.7 µM), for inactives: at the top dose activity change, negative = inhibition, usual class: inhibitors | 6.9% of 320,000 active; also: potency is read from the fitted curve at half-maximal effect; % is scaled to controls: 0 for no effect and ±100 for the full control effect
#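 96 h incubation, 37 C, 5% CO2, of luciferase-reporter P. falciparum-infected RBCs (2% hematocrit, 0.05% parasitemia final) with test compounds; endpoint luminescence.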
# HCMV antiviral – blocks human cytomegalovirus replication; HFF cells, HCMV-luciferase reporter, 72 h; active compounds read low; activity change, negative = inhibition, % at 57.5 µM; 4.5% of 410,000 active; in the data active = activity change below about -60%; inconclusive = no clear call, values can overlap the other calls; inactive = above about -39%; also: % is scaled to controls: 0 for no effect and ±100 for the full control effect
#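 Cell-based, HFFs, 1000 cells/well, 16 h 37C; cpds in DMSO + HCMV-luc, MOI 1 PFU/cell; 72 h 37C; OneGlo luminescence after 5 min RT; norm. to buffer vs Salinomycin 10uM.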
# Starred values were filed as active, the others as inactive; ? = inconclusive; · = no result shown; [ ] = another dose, or the depositor's remark. This is a sample that favours compounds with a hit; in the whole collection about 15% have one here. Unless noted, calls follow the shape of the dose curve; as a rule, active = well fitted curve in the direction sought with a large enough effect; inconclusive = small, poorly fitted or top-dose-only effect, or another doubt; inactive = no such curve, though single readings can be large; an effect the other way counts as inactive or inconclusive.
SMILES,Sm TGR block,Pf growth 48h,HCV inh,SARS PLP yeast,Pf growth 96h,HCMV antiviral
CN1CCN(C(c2ccc(Br)cc2)c2cc(Cl)c3cccnc3c2O)CC1 (stereo unspecified),0.63µM*,12µM*,7.9µM*,·,7.4µM*,126
COc1cccc(CN2C(=O)C3(C(C#N)=C(N)OC4=C3C(=O)CCC4)c3ccccc32)c1 (stereo unspecified),-5%,4.1µM*,-16%,3%,9%,-16
COc1ccc(CC2(CO)CCN(CC3=CC[C@H]4C[C@@H]3C4(C)C)CC2)cc1,1%,7.4µM*,-10%,1%,14%,38
CCOC(=O)c1scc(-c2ccccc2)c1S(=O)(=O)N1CCN(c2ccc(Cl)cc2)CC1,4%,·,·,·,·,0
Cc1cc(C(=O)CN2C(=O)NC(C)(c3cc(F)ccc3F)C2=O)c(C)n1C1CC1 (stereo unspecified),·,·,13%,-30%,·,13
COc1ccc(CCNc2ncnc3c2nnn3C)cc1OC,4%,·,·,·,·,-9
Cc1ccc(S(=O)(=O)NCCN2CCOCC2)s1,5%,45%,-5%,-13%,9%,-67*
CCN(C(=O)COC(=O)CCC1CCCC1)c1c(N)n(Cc2ccccc2)c(=O)[nH]c1=O,-2%,5%,-5%,0%,-2%,-19
O=P(/C(=N/O)Sc1ccccc1)(N1CCOCC1)N1CCOCC1,13µM*,?,2%,-3%,-14%,-23
CCCc1cc2c(=O)c(-c3cscn3)c(C(=O)OCC)oc2cc1O,3%,31%,15%,3%,-2%,-27
Cc1ccc2nc(NC(=O)CN(C)S(=O)(=O)c3ccc(Br)s3)sc2c1,5%,·,?,5%,9.3µM*,-29
O=C(NCc1cn(-c2ccccc2)nc1-c1ccc(F)cc1)c1cccc([N+](=O)[O-])c1,0%,-90%,?,10%,?,-33
O=C(NCCCl)NNc1c(Cl)cc(Cl)cc1Cl,10%,-30%,-1%,0%,?,-9
CC(C)NC1=C(Cl)C(=O)c2ccccc2C1=O,28µM*,·,?,24%,0.93µM*,?
c1ccc(Nc2nnc(SCc3cccc4ccccc34)s2)cc1,0%,·,?,-6%,8.3µM*,-32
O=C(CSc1nc2ccccc2n1Cc1ccc(Cl)cc1)N/N=C/c1ccccc1C(=O)O,-1%,-18%,13%,-1%,34%,-30
O=S(=O)(c1ccc(Cl)cc1)c1nc(-c2ccco2)oc1N1CCOCC1,-28%,-7%,-13%,-1%,10%,0
Cc1cc2c(s1)c1c(n2C)C(=O)N(Cc2ccccc2F)C1,1%,?,·,-1%,?,·
CCn1nc([N+](=O)[O-])c(C(C#N)c2nc3ccccc3n2C)c(Cl)c1=O (stereo unspecified),14µM*,-2%,1%,-12%,-16%,-14
COc1ccc(-c2nc(CN3CCN(c4cc(C)nc(C)c4)CC3)c(C)o2)c2ccccc12,11%,38%,?,2%,?,?
Cc1nn(C)c(C)c1/C=C/C(=O)c1ccc(Cl)cc1Cl,-1%,?,7.9µM*,-17%,-7%,-81*
O=C(C1CCC(CNc2c(N3CCCCC3)c(=O)c2=O)CC1)N1CCc2ccccc2C1 (stereo unspecified),-11%,9.3µM*,-7%,-1%,-44%,23
Cc1cccc(OCC(=O)NCC(c2cccs2)N2CCOCC2)c1 (stereo unspecified),-9%,-1%,2%,0%,-8%,9
COc1cccc(CNc2ccc3[nH]c(=O)[nH]c3c2)c1OCc1ccc(F)cc1,?,-18%,-22%,-1%,?,85
Cc1ccc(NC(=O)c2nc[nH]c2C(=O)NCCCCCNC(=O)OC(C)(C)C)cc1,1%,3.3µM*,?,-9%,?,-64*
SMILES,Sm TGR block,Pf growth 48h,HCV inh,SARS PLP yeast,Pf growth 96h,HCMV antiviral
COC(=O)[C@H]1[C@@H](C)N(CCc2cc(OC)c(OC)c(OC)c2)C(=O)N[C@H]1c1ccccc1,·,·,22µM*,·,·,-23
COC(=O)c1cc(Br)ccc1NC(=O)Nc1ccccc1,-10%,31%,4%,5%,51%,-35
O=C(Nc1ccccc1Cl)c1cc(C2CCCCN2C(=O)CCCc2ccccc2)on1 (stereo unspecified),·,·,·,·,·,28
Cc1ccc(Oc2nc3ccccn3c(=O)c2/C=C(\C#N)C(=O)NC2CCS(=O)(=O)C2)c(C)c1 (stereo unspecified),-1%,?,19%,3%,10µM*,-9
COc1cc(NS(=O)(=O)c2ccc(NS(=O)(=O)c3ccc(C)cc3)cc2)nc(OC)n1,-2%,9%,5%,0%,1.9µM*,-11
CNNCc1ccc(C(=O)NC(C)C)cc1,·,-20%,-3%,·,?,38
COc1ccc(CCNS(=O)(=O)c2cnc(Cl)c(Br)c2)cc1OC,4%,-12%,0%,0%,?,0
CC(=O)c1cccc(-c2ccnc3c2CC(C(=O)Nc2cccnc2)O3)c1 (stereo unspecified),·,·,·,·,·,-15
CCn1c(SCC(=O)Nc2nc3ccc(OC)cc3s2)nc2c1c(=O)n(C)c(=O)n2C,-28%,-16%,4µM*,5%,72%,7
Cc1nc(C)n(C(C)CNS(=O)(=O)c2ccc(Cl)cc2)n1 (stereo unspecified),-1%,-2%,12%,-4%,-14%,23
CN1C(=O)/C(=C\c2ccccc2F)Sc2ccc(C(=O)NC3CCN(Cc4ccccc4)CC3)cc21,-6%,1.7µM*,4µM*,-2%,?,-71*
CCCN(C(=O)Cn1nc(Cc2cccnc2)c2ccccc2c1=O)c1ccc(C(C)C)cc1,-11%,·,·,·,·,-63*
OCCN1CCN(C(c2ccccc2Cl)c2sc3nc(-c4ccco4)nn3c2O)CC1 (stereo unspecified),0%,·,·,·,·,14
Cc1cccnc1Nc1nc(-c2ccccn2)cs1,10%,?,?,-13%,·,-106*
Cc1ccc(OCC(=O)NNC(=O)Cn2c(=O)cnc3ccccc32)cc1,-3%,40%,-9%,3%,21%,-97*
O=C(COC(=O)Cc1ccc(S(=O)(=O)N2CCOCC2)s1)Nc1ccc(OC(F)F)cc1,·,·,-8%,1%,·,11
Cc1c(Cl)cccc1-n1ncc(C(=O)NC2CCCC2)c1C1CCN(C(=O)OC(C)(C)C)CC1,0%,·,·,·,·,18
CCOC(=O)c1c(-c2ccc(C)o2)csc1NC(=O)CSc1nnnn1-c1ccccc1,5.6µM*,?,1.8µM*,-4%,·,17
CC(=O)Nc1sc2c(c1C(c1ccccn1)N1CCCC1)CCCC2 (stereo unspecified),-2%,9.3µM*,13%,-4%,10µM*,-27
COc1ccc(CCNC(=O)CCCCn2c(=O)c3ccccc3n(Cc3ccc(Cl)cc3)c2=O)cc1OC,5%,·,·,·,·,1
CC(=O)NCCn1c(SCC(=O)NC2CCCCC2)nc2ccccc2c1=O,2%,-11%,5%,1%,?,-17
